About 83,000 compounds went through this panel and 20% of them were active in at least one assay; those are over-represented in the sample as a whole.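 Values shown are percent growth following 48 h exposure of cells in 96-well plates to a single concentration of compound; below 10 was considered active.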 Calls of active or inactive are those of the source.
Tested on: SR leukemia
Experiment: NCI-60 one-dose screen, 48 h (100 = growth as untreated, 0 = no growth, -100 = all killed)
Settings: 10 µM unless noted

| Compound | growth |
| --- | --- |
| N#Cc1c(-c2ccc(O)cc2)c2c(N)nn(-c3ccccc3)c2[nH]c1=O | 115% (inactive) |
| CCN(CC)CCCCCNc1cc(OC(=O)c2ccccc2)cc2cccnc12 | -38.1% (active) |
| Clc1ccc(Cn2cc(-c3nc4ccc(Br)nc4n3Cc3ccc(Cl)cc3)c3cccnc32)cc1 | 61% (inactive) |
| Cn1c2c(Cl)c(Cl)ccc2c2c(C#N)c[nH]c(=O)c21 | 112% (inactive) |
| COc1ccc(C(=O)/C=C/c2cc(-c3cc(OC)c(OC)c(OC)c3)n[nH]2)cc1OC | -15.6% (active) |
| COC1=C(Br)C(=O)C(OC)=C(Br)C1=O | 42.7% (inactive) |
| CN(C)c1ccc(N)c2ccccc12 | 55% (inactive) |
| Cc1cc(C=O)c(C)c2c1[nH]c1ccccc12 | 85.5% (inactive) |
| N#CC1=C(N)Oc2c(sc3c(F)cccc23)C1c1ccc(Cl)cc1 (configuration not stated) | 10.8% (inactive) |
| COc1ccc(C2C(C#N)=C(N)Oc3c2sc2c(F)cccc32)cc1 (configuration not stated) | 11.6% (inactive) |
| C=COCCCCCCCCCCCCCCCCCC | 94.6% (inactive) |
| O=C1C=Cc2ncccc2C1=O | 12.2% (inactive) |
| O=C1c2ccccc2C(=Cc2ccccc2)c2ccccc21 | 8.17% (active) |
| CN(C)c1ccc(C(=O)c2ccc(N(C)C)c(N)c2)cc1N | 7.86% (active) |
| O=C1c2cccc3cccc(c23)C(=O)N1CC#Cc1ccc2c3c(cccc13)C(=O)N(CCN1CCNCC1)C2=O | 2.23% (active) |
| C=C1CC[C@@H](C(=O)OC)Cc2nc(C)ccc21 | 95.7% (inactive) |
| N#C/C(=C\c1ccc(-c2ccccc2)o1)c1nc(-c2ccco2)cs1 | 103% (inactive) |
| O=C(/C=C\c1ccc2c(c1)OCO2)/C=C/c1ccc2c(c1)OCO2 | 10.5% (inactive) |
| Cc1ccc(-c2nc3ccc(Cl)cc3c(=O)n2N2C(=O)CSC2c2ccccc2Cl)cc1 (configuration not stated) | 80.8% (inactive) |
| CC(=O)OC[C@]12CC[C@@H](/C(C)=N/O)[C@@H]1[C@H]1CC[C@@H]3[C@@]4(C)CCCNC(C)(C)[C@@H]4CC[C@@]3(C)[C@]1(C)CC2 | 51.8% (inactive) |
| C=C1C(=O)O[C@H]2[C@H]1CC/C(COC(=O)NCc1c[nH]c3ccccc13)=C\CC[C@@]1(C)O[C@@H]21 | 4.39% (active) |
| O=C1c2cccc3cccc(c23)C(=O)N1CC#Cc1ccc2c3c(cccc13)C(=O)N(CCO)C2=O | 71.4% (inactive) |
| Cc1cc(N2CCOCC2)nc(N(CCCNc2ccnc3cc(Cl)ccc23)Cc2ccco2)n1 | -11.4% (active) |
| Cn1c2ccccc2c2c3c(c4c5cccnc5[nH]c4c21)C(=O)N(O)C3=O | 11.4% (inactive) |

Tested on: RPMI-8226 leukemia
Experiment: as above
Settings: 10 µM unless noted

| Compound | growth |
| --- | --- |
| Cc1ccc(-c2nc([P+](c3ccccc3)(c3ccccc3)c3ccccc3)c(N3CCOCC3)o2)cc1 | -24.2% (active) |
| Cc1cc(N2CCCCC2)nc(N(CCNc2ccnc3cc(Cl)ccc23)Cc2ccco2)n1 | -36.5% (active) |
| Cc1cc(C)c(NC(=O)c2sc3nc4c(cc3c2N)CCCC4)c(C)c1 | 55.2% (inactive) |
| CCNCCCn1c2c(c3ccc([N+](=O)[O-])cc3c1=O)C(=O)c1cc(OC)cnc1-2 | -22% (active) |
| CCCC(=O)N1CCCCC1CC (configuration not stated) | 95.7% (inactive) |
| C#CCn1c(C)cc(C)c(C#N)c1=O | 103% (inactive) |
| Cc1cc2nc3c4cc([N+](=O)[O-])cc([N+](=O)[O-])c4n(CCN(C)C)c3nc2cc1C | 67.5% (inactive) |
| Cn1c(/C(C#N)=C/c2ccc3ccccc3c2)cc2ccccc21 | 5.55% (active) |
| CC(=O)O[C@H]1CC[C@]2(C)[C@H]3C(=O)C=C4[C@@H]5C[C@](C)(C(=O)N6CCCNCC6)CC[C@]5(C)CC[C@@]4(C)[C@]3(C)CC[C@H]2C1(C)C | -32.3% (active) |
| Cc1cc(N(CCNc2ccnc3cc(Cl)ccc23)Cc2ccco2)nc(Cl)n1 | -29.5% (active) |
| COc1ccc2c(c1)c(-c1nc(-c3cn(C)c4ncccc34)cs1)cn2CCCN1CCCCC1 | -8.74% (active) |
| NC(Cc1ccc(O)cc1)C(=O)N/N=C/c1ccccc1O (configuration not stated) | 103% (inactive) |
| CC(=O)NC1=C(C#N)C(c2ccccc2Cl)c2c(ccc3ccccc23)O1 (configuration not stated) | 55.5% (inactive) |
| COC(=O)[C@]12CC[C@@H](C)[C@H](C)[C@@H]1C1=CC[C@@H]3[C@@]4(C)C=C(O)C(=O)C(C)=C4CC[C@@]3(C)[C@]1(C)CC2 | 1.56% (active) |
| N#Cc1c(-c2ccc(O)cc2)c2c(N)nn(-c3ccccc3)c2[nH]c1=O | 101% (inactive) |
| CCN(CC)CCCCCNc1cc(OC(=O)c2ccccc2)cc2cccnc12 | 100% (inactive) |
| Clc1ccc(Cn2cc(-c3nc4ccc(Br)nc4n3Cc3ccc(Cl)cc3)c3cccnc32)cc1 | 67.6% (inactive) |
| Cn1c2c(Cl)c(Cl)ccc2c2c(C#N)c[nH]c(=O)c21 | 65.2% (inactive) |
| COc1ccc(C(=O)/C=C/c2cc(-c3cc(OC)c(OC)c(OC)c3)n[nH]2)cc1OC | -36% (active) |

| Compound | growth |
| --- | --- |
| COC1=C(Br)C(=O)C(OC)=C(Br)C1=O | 101% (inactive) |
| CN(C)c1ccc(N)c2ccccc12 | 68.8% (inactive) |
| Cc1cc(C=O)c(C)c2c1[nH]c1ccccc12 | 93.9% (inactive) |
| N#CC1=C(N)Oc2c(sc3c(F)cccc23)C1c1ccc(Cl)cc1 (configuration not stated) | 10.6% (inactive) |
| COc1ccc(C2C(C#N)=C(N)Oc3c2sc2c(F)cccc32)cc1 (configuration not stated) | 11.8% (inactive) |
| C=COCCCCCCCCCCCCCCCCCC | 115% (inactive) |
| O=C1C=Cc2ncccc2C1=O | 27.6% (inactive) |
| O=C1c2ccccc2C(=Cc2ccccc2)c2ccccc21 | 22.4% (inactive) |
| CN(C)c1ccc(C(=O)c2ccc(N(C)C)c(N)c2)cc1N | 60.4% (inactive) |
| O=C1c2cccc3cccc(c23)C(=O)N1CC#Cc1ccc2c3c(cccc13)C(=O)N(CCN1CCNCC1)C2=O | 8.66% (active) |
| C=C1CC[C@@H](C(=O)OC)Cc2nc(C)ccc21 | 100% (inactive) |
| N#C/C(=C\c1ccc(-c2ccccc2)o1)c1nc(-c2ccco2)cs1 | 49.6% (inactive) |
| O=C(/C=C\c1ccc2c(c1)OCO2)/C=C/c1ccc2c(c1)OCO2 | -9.97% (active) |
| Cc1ccc(-c2nc3ccc(Cl)cc3c(=O)n2N2C(=O)CSC2c2ccccc2Cl)cc1 (configuration not stated) | 80.1% (inactive) |
| CC(=O)OC[C@]12CC[C@@H](/C(C)=N/O)[C@@H]1[C@H]1CC[C@@H]3[C@@]4(C)CCCNC(C)(C)[C@@H]4CC[C@@]3(C)[C@]1(C)CC2 | 49.2% (inactive) |
| C=C1C(=O)O[C@H]2[C@H]1CC/C(COC(=O)NCc1c[nH]c3ccccc13)=C\CC[C@@]1(C)O[C@@H]21 | 4.57% (active) |
| O=C1c2cccc3cccc(c23)C(=O)N1CC#Cc1ccc2c3c(cccc13)C(=O)N(CCO)C2=O | 74.5% (inactive) |
| Cc1cc(N2CCOCC2)nc(N(CCCNc2ccnc3cc(Cl)ccc23)Cc2ccco2)n1 | 19.4% (inactive) |
| Cn1c2ccccc2c2c3c(c4c5cccnc5[nH]c4c21)C(=O)N(O)C3=O | 39.6% (inactive) |

— PubChem BioAssay (NCI)
